Assay outcomes: PubChem, National Center for Advancing Translational Sciences (NCATS)
Pf Dd2 inh – qHTS Primary assay for Inhibitors of Plasmodium falciparum Dd2 growth in vitro | P. falciparum Dd2 growth, SYBR Green, 72 h | Potency, µM (titrated, usually from 28.9 µM), without a hit: at the highest dose activity, negative = inhibition, most hits filed as inhibitors | 4.3% of 120,000 active; active = well fitted inhibition curve with a large enough effect;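 note: plate controls were DMSO vehicle for no effect and reference drug for full effect; nearly all actives have a fitted effect of over 65% in size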
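Infected erythrocytes (Dd2, 0.3% parasitemia, 2.5% hematocrit final) are added to compound in RPMI-1640/Albumax II medium, grown 72 h at 37C in low oxygen, then lysed with saponin/Triton-X containing SYBR Green and read by fluorescence.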
The depositor's hits bear a star; i = inactive; [ ] = remark or other dose. Many of the other results were omitted from the sample, so hits are more common in it than they were. Potency is the fitted concentration of half-maximal effect.

SMILES | Pf Dd2 inh
O=C(C1CC1)N1CCc2cc(Br)cc(S(=O)(=O)N3CCN(c4ccccc4)CC3)c21 | 21.0%
O=C(c1ccc2cc[nH]c2c1)N1CCCC(Cc2noc(-c3ccccn3)n2)C1 (stereo not given) | i
CCN1CCN(CCCNC(=O)c2cnn(-c3ccccc3)c2C2CCN(C(=O)OC(C)(C)C)CC2)CC1 | -29.4%
CCc1nncn1C1CCN(C(=O)c2cc(F)ccc2F)CC1 | -10.7%
Cc1cc(Cn2cc3c4c(cccc42)[C@H](CC(C)C)N[C@H](C(=O)NCCN2CCOCC2)C3)no1 | -6.4%
CCOc1ccc(NC(=O)c2cnn3c2NC(c2ccccc2)=CC3c2cccc(OC)c2OC)cc1 (stereo not given) | 2.51µM*
O=C(CC1CCCN(c2cnn(CC3CC3)c(=O)c2)C1)NCCN1CCCC1 (stereo not given) | -10.1%
Cc1cc(C(=O)N2CCCC3(CNS(=O)(=O)c4cccnc4O3)C2)no1 (stereo not given) | 13.1%
CCOC(=O)C1=C(C)N=C2SC=C(CC(=O)N3CCOCC3)N2C1c1cccc(OC)c1OC (stereo not given) | i
CC(=O)Nc1ccc(S(=O)(=O)N[C@@H]2C=C[C@@H](c3c(C)nn(-c4ccc(C(C)(C)C)cc4)c3C)C2)cc1 | i
COc1cc(NS(=O)(=O)c2cc(Br)cc3c2N(C(=O)C2CC2)CC3)cc(OC)c1 | -18.1%
O=C(NCCC1CCN(C(=O)Nc2cc(F)ccc2F)CC1)C1CCCC1 | -15.0%
CCOC(=O)N1CCc2c(sc3c2c(=O)n(Cc2ccccc2)c(=O)n3CC(=O)Nc2ccc(F)cc2)C1 | -19.5%
COCCCNC(=O)C(NC(=O)c1cccc(C)c1)C1CCN(C(=O)c2ccc(C)cc2)CC1 (stereo not given) | i
O=C(c1ccc(Cl)nc1)N1CCn2c(nn(-c3ccc(F)cc3)c2=O)C1 | -10.2%
COc1cccc(OCc2nc3c(n2Cc2ccccc2)C(=O)N(Cc2cccc(Cl)c2)CCN3)c1 | 12.6µM*
Cc1noc([C@@H](C)NC(=O)Nc2cccnc2)c1C(=O)O | -4.5%[44.1 µM]
Cc1cc(N2CCN(CC3(O)CNCCOC3)CC2)n2ncnc2n1 (stereo not given) | -1.3%
CN1C(=O)C(CC(=O)Nc2cccnc2)=C2CCCCC21 (stereo not given) | -21.3%
COc1ccc(C(=O)N2CCC3(CC2)C(=O)Nc2ccccc23)cc1 | 51.6%
CCC1CCc2c(sc(NC(=O)C3c4ccccc4Oc4ccccc43)c2C(=O)OC)C1 (stereo not given) | 12.6µM*
COCc1cn(C[C@H]2C[C@@H](NS(=O)(=O)CC(C)C)[C@H](O)[C@@H]2O)nn1 | 17.0%[44.1 µM]
CC(C)COc1cc(=O)n2c(c1C(=O)NCc1ccccc1F)CCCCC2 | 6.0%
COc1ccc(NC(=O)c2cc3sc(C)c(CN4CCCCC4)c3[nH]2)cc1OC | 2.24µM*
COc1cc(C(CC(=O)Nc2cccc(C(C)=O)c2)N2Cc3ccccc3C2=O)cc(OC)c1OC (stereo not given) | 10µM*
SMILES | Pf Dd2 inh
O=C(CCn1ccn2nc3c(c2c1=O)CCCC3)NCc1ccccc1Cl | -5.9%
O=C1Nc2ccc(-c3ccccc3F)cc2C(=O)N2CCN(C(=O)C3CCNCC3)C[C@H]12 | -4.0%[44.1 µM]
O=C(N[C@H](c1cccs1)C1CC(O)C1)c1n[nH]c2c1COCC2 (stereo not given in full) | -12.6%
COc1cccc(CC(=O)NCc2nnc3cc(-c4nc(C5CC5)no4)ccn23)c1 | 6.31µM*
COCC(=O)N1C[C@@H]2C[C@H]1C(=O)N(Cc1ccc(OC(F)(F)F)cc1)c1ccccc1O2 | i
COCCc1noc(C2CCCN(C(=O)Cn3ncc4ccccc4c3=O)C2)n1 (stereo not given) | -7.4%
O=C(O)C1(Oc2ccc3ncccc3c2)CCN(Cc2cccnc2)CC1 | 0.4%
COc1ccc(C2=NOC3(CCCN([S+](=O)([O-])c4cccs4)C3)C2)cc1 (stereo not given) | -7.6%
COc1cccc(C2C=C(c3ccccc3)Nc3c(C(=O)Nc4ccccc4)cnn32)c1OC (stereo not given) | -0.4%
Cc1cc(C(=O)N2CC[C@H](NC(=O)c3snnc3C)C[C@H]2C(=O)N[C@@H](Cc2cccs2)C(N)=O)n(C)n1 | -13.7%
C=CCn1c(-c2cccs2)cn2cc(C(=O)NC(CC)CO)nc2c1=O (stereo not given) | 1.3%
CCN1C(=O)c2ccccc2Sc2ccc(NC(=O)c3ccc(Cl)cc3)cc21 | i
CC(C)(C)OC(=O)N1CCC(c2c(C(=O)NCCCN3CCc4ccccc4C3)cnn2-c2ccccc2)CC1 | 8.91µM*
CN(C)c1ccc(CN2CCC3(C2)C(=NC2CCCCC2)NC(=O)N3c2cc(F)cc(F)c2)cc1 (stereo not given) | 10µM*
O=[S+]1([O-])NCC2(CCN(Cc3ccc(F)cc3)C2)Oc2ccncc21 (stereo not given) | -18.4%
COCCN1C(=O)CS(=O)(=O)C12CCN(C(=O)C1(c3ccc(OC)cc3)CC1)CC2 | -3.6%
Cc1ccc(NC(=O)c2sc3nc(-c4cccs4)ccc3c2N)cc1F | -3.7%
CC(=O)Nc1ccc(CN2C(=O)OC3(CCN(C(=O)c4scnc4C)CC3)C2(C)c2ccccc2)cc1 (stereo not given) | -3.0%
CC(C)N1CCN(C(=O)c2ccc(N3CC4CC(C3)[C@H]3CCCC(=O)N3C4)nc2)CC1 (stereo not given in full) | -24.4%
O=C(NCC1CC1)c1noc(-c2ccccc2F)n1 | i
CCN(CC)C(=O)c1sc2c(c1C)c(=O)n(CCc1ccccc1)c(=O)n2Cc1ccc(F)cc1Cl | 10µM*
CC(=O)N1CCCC1c1nc(C2CN(S(=O)(=O)c3cccnc3)C2)no1 (stereo not given) | -21.1%
O=C(O)CCC(=O)N1CCCC2(Cc3ccccc3N(C(=O)c3ccc(Cl)cc3)C2)C1 (stereo not given) | i
COc1ccccc1CC(=O)Nc1ccc2nc(N3CCC(C)CC3)cc(C)c2c1 | 2.8%
CCOC(=O)c1ccc(Nc2c(-c3ccc(O)c(OC)c3)nc3nc[nH]n23)cc1 | 33.5%[0.594 µM]
SMILES | Pf Dd2 inh
COCC1CN(C)CC12CCN(Cc1ccncc1)CC2 (stereo not given) | 13.1%
CCCNc1cc(N2CCC(CCC(=O)NCC3CC3)CC2)ncn1 | i
COc1ccccc1OCc1nc2c(n1Cc1ccccc1)C(=O)N(Cc1cccc(Cl)c1)CCN2 | 10µM*
O=C(NCc1ccc(F)cc1)c1nc(-c2cccc(F)c2)c2cnccn12 | 2.51µM*
Cc1ccc(NC(=O)Cn2c(C)cc3nc4n(c(=O)c32)CCC4)cc1Cl | i
COc1ccc(NC(=O)c2cn(CC(C)C)c(=O)c3cc(OC)c(OC)cc23)cc1Cl | 11.2µM*
COc1cc(F)ccc1-c1nccc2c(=O)cc(-c3cccnc3)oc12 | i
COc1ccc(CN2C(=O)[C@@H]3C[C@@H](CN3Cc3ccc(S(C)(=O)=O)cc3)Oc3ccccc32)cc1 | i
CC(=O)NC1(C)CCCN(Cc2cc(-c3cccc(N4CCOCC4)c3)cs2)C1 (stereo not given) | -16.0%[44.1 µM]
COc1ccccc1N1CCN(C(=O)CCS(=O)(=O)c2cc(Br)cc3c2N(C(=O)C2CC2)CC3)CC1 | 10µM*
COCCNC(=O)c1ccc2c(c1)C1(CCN(C)C1)CN2Cc1csc(C)n1 (stereo not given) | i
O=C(NC1C[C@H]2CC[C@@H](C1)N2C(=O)Cc1ccc(F)cc1)c1ccncc1 (stereo not given in full) | i
COc1ccc(NC(=O)[C@@H]2C[C@H](c3ccc(F)cc3)N(Cc3csc(C)n3)C2)cn1 | -20.8%[44.1 µM]
CCC(CC)NC(=O)CCC1CCN(C(=O)c2ccccc2)CC1 | -10.1%
O=C(Nc1ccc2c(c1)OCCO2)N1CCC(c2nc(C3CCOCC3)no2)CC1 | i
COc1ncccc1-c1cnc2[nH]cc(CC(=O)Nc3ccncc3)c2c1 | i
